Rows were chosen to be rich in hits. Some 19% of all compounds tested hit in one or more screens of this group.
HT1080-NT tox – qHTS for induction of synthetic lethality in tumor cells producing 2HG: qHTS for the HT-1080-NT fibrosarcoma cell line; HT-1080-NT fibrosarcoma viability, CellTiter-Glo ATP luminescence, 48 h; Potency, µM (series often up to 46.1 µM), for inactives: at the top dose activity, negative = less viability, most hits filed as cytotoxic; hit rate 1.6% among 360,000;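 also: NT is the 2HG producing partner of a matched IDH1 knockdown line; potency is read from the fitted curve at half-maximal effect; 0% = DMSO-treated cells and -100% = media-only wells without cells; nearly all actives have a fitted effect of over 55% in size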
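HT-1080-NT fibrosarcoma cells (2HG-overproducing), 750 cells/well in RPMI with 5% FBS, dosed after 2 h and incubated 48 h at 37C. CellTiter-Glo luminescence normalized to DMSO and no-cell wells; concentration-response curves fitted and classed.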
TDP1 cell CPT – qHTS for Inhibitors of human tyrosyl-DNA phosphodiesterase 1 (TDP1): qHTS in cells in presence of CPT; chicken DT40 Tdp1-/-;hTDP1 cells + 20 nM CPT, ATP luminescence, 48 h; Potency, µM (highest dose often 46.2 µM), without a hit: at the highest dose activity change, negative = growth inhibition, most hits filed as inhibitors; hit rate 12% among 420,000; also: potency is read from the fitted curve at half-maximal effect; nearly all actives have a fitted effect of over 55% in size
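Chicken DT40 Tdp1-/- cells complemented with human TDP1, 400 cells/well, exposed to compounds plus 20 nM camptothecin for at least 48 h at 37 C; viability read as ATP content by CellTiter-Glo luminescence.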
ELG1 DNA repair – qHTS screen for small molecules that inhibit ELG1-dependent DNA repair in human embryonic kidney (HEK293T) cells expressing luciferase-tagged ELG1. HEK293T ELG1-luciferase reporter, luminescence, 16 h; DNA damage induced by 5-fluorouridine. Potency, µM (series often up to 46.1 µM), inactives show at the highest dose activity change, negative = inhibition, usual class: inhibitors. hit rate 2.3% among 330,000. AID 504467, 2011; also: potency is read from the fitted curve at half-maximal effect; nearly all actives have a fitted effect of over 55% in size
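HEK293T cells expressing luciferase-tagged ELG1 (2,000/well) received 5-Fluorouridine plus compound or DMSO for 16 hr at 37 °C. Luciferase was read by ONE-Glo luminescence after 30 min at room temperature.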
IL1B secr inh – qHTS for Inhibitors of Inflammasome Signaling: IL-1-beta AlphaLISA Primary Screen. AID 743279, 2014. activity change, % at 57.5 µM. hit rate 4.7% among 360,000. THP-1 LPS/ATP IL-1B secretion, AlphaLISA, 16 h; active compounds read low; in the data active = activity change below about -50%; inconclusive = mostly about -30% to -49%
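THP-1 cells pretreated 1 hr with compounds (up to 57.5 uM final), then stimulated with LPS (250 ng/mL final) plus ATP (1.25 mM final); secreted IL-1B measured by AlphaLISA after 16 hr, decreased signal indicating inhibition.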
HT1080 IDH1KD tx – qHTS for induction of synthetic lethality in tumor cells producing 2HG: qHTS for the HT-1080-IDH1KD cell line; HT-1080 IDH1 knockdown viability, ATP luminescence, 48 h; Potency, µM (doses to about 46.1 µM), for inactives: at the top dose activity, negative = toxicity, hits mostly cytotoxic; hit rate 2% among 360,000; AID 686971, 2013;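 also: potency is read from the fitted curve at half-maximal effect; 0% = DMSO wells and -100% = cell-free medium wells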
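HT-1080-IDH1KD cells (IDH1 knocked down), 750/well in RPMI with 5% FBS, treated with compound 48 h at 37 degrees C. Viability by CellTiter-Glo luminescence, normalised to DMSO and no-cell wells; concentration-response curves classed.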
DT40 TDP1 no CPT – qHTS for Inhibitors of human tyrosyl-DNA phosphodiesterase 1 (TDP1): qHTS in cells in absence of CPT; hit rate 15% among 420,000; DT40 Tdp1-/- hTDP1 cells, no CPT, ATP luminescence, 48 h; Potency, µM (series often up to 46.2 µM), without a hit: top-dose activity change, negative = growth inhibition, most hits filed as inhibitors; also: potency is read from the fitted curve at half-maximal effect; nearly all actives have a fitted effect of over 55% in size
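Stably hTDP1-transfected Tdp1-null chicken DT40 cells were treated with library compounds minus camptothecin and grown for at least 48 hr at 37 °C, after which cellular ATP was quantified by luminescence.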
Starred values were filed as active, the others as inactive; [ ] = dose if it differs, or a comment. Unless noted, calls follow the shape of the dose curve; as a rule, active = well fitted curve in the direction sought with a large enough effect; inconclusive = small, poorly fitted or top-dose-only effect, or another doubt; inactive = no such curve, though single readings can be large; an effect the other way counts as inactive or inconclusive. Unless noted, % is scaled to controls: 0 for no effect and ±100 for the full control effect.

How did COc1ccc(-c2nnn(CC(=O)N(Cc3ccc(F)cc3)C(C(=O)NC3CCCC3)c3ccc(F)cc3)n2)cc1 (stereo not given) do in these assays?
HT1080-NT tox: inconclusive; TDP1 cell CPT: 21µM*; IL1B secr inh: 25; HT1080 IDH1KD tx: -3%; DT40 TDP1 no CPT: inconclusive

How did CCOc1ccc(OCCSc2nc3ccccc3[nH]2)cc1 do in these assays?
HT1080-NT tox: inconclusive; TDP1 cell CPT: 16µM*; ELG1 DNA repair: -21%; IL1B secr inh: inconclusive; HT1080 IDH1KD tx: -18%; DT40 TDP1 no CPT: 21µM*

Results for Cc1ccc(C(=O)NCCCNc2ccc(C(F)(F)F)cc2[N+](=O)[O-])cc1 ?
HT1080-NT tox: -11%; TDP1 cell CPT: -18%; ELG1 DNA repair: 16%; IL1B secr inh: 0; HT1080 IDH1KD tx: -8%; DT40 TDP1 no CPT: inconclusive

Results for CSc1ccc(CCNC(=O)c2ccc3c(c2)nc2n3CCC(C)C2)cc1 (stereo not given) ?
TDP1 cell CPT: 21µM*; DT40 TDP1 no CPT: 13µM*

What do the screens show for `O=[N+]([O-])c1ccc(CC(Cl)c2ccccn2)cc1` (stereo not given)?
HT1080-NT tox: -11%; TDP1 cell CPT: -8%; IL1B secr inh: -50*; HT1080 IDH1KD tx: -8%; DT40 TDP1 no CPT: -10%

Results for COc1ccc(-c2ccc(C(=O)Nc3ccc(C(C)C)cc3)c3occc23)c(C)c1 ?
HT1080-NT tox: -1%; TDP1 cell CPT: inconclusive; IL1B secr inh: 25; HT1080 IDH1KD tx: -20%; DT40 TDP1 no CPT: 16µM*

What do the screens show for `N#Cc1ccc(CSC2=NCCN2)cc1`?
HT1080-NT tox: -5%; TDP1 cell CPT: 21µM*; ELG1 DNA repair: -2%; IL1B secr inh: inconclusive; HT1080 IDH1KD tx: inconclusive; DT40 TDP1 no CPT: 23µM*

What do the screens show for `COc1ccc(OC)c(NC(=O)Cn2cccc2)c1`?
HT1080-NT tox: -3%; TDP1 cell CPT: -2%; ELG1 DNA repair: inconclusive; IL1B secr inh: -14; HT1080 IDH1KD tx: 16%; DT40 TDP1 no CPT: -11%

Results for COc1ccc(OC)c(NC(=O)COc2coc(CN3CCc4ccccc43)cc2=O)c1 ?
HT1080-NT tox: -7%; TDP1 cell CPT: inconclusive; ELG1 DNA repair: inconclusive; IL1B secr inh: 1; HT1080 IDH1KD tx: -14%; DT40 TDP1 no CPT: 16µM*

How did COc1ccc(CN2CCC(n3cc(C(=O)N4CCCCC4)nn3)CC2)c(OC)c1 do in these assays?
TDP1 cell CPT: 2%[9.04 µM]; DT40 TDP1 no CPT: -23%

How did Cc1cc(F)ccc1-c1cc(C(=O)Nc2ccccc2)[nH]n1 do in these assays?
HT1080-NT tox: -10%; TDP1 cell CPT: inconclusive; IL1B secr inh: -14; HT1080 IDH1KD tx: -17%; DT40 TDP1 no CPT: inconclusive

How did O=C(c1ccc(COc2ccc(Cl)cc2)o1)N1CCN(Cc2ccc3c(c2)OCO3)CC1 do in these assays?
HT1080-NT tox: -27%; TDP1 cell CPT: inconclusive; ELG1 DNA repair: -29%; IL1B secr inh: -76*; HT1080 IDH1KD tx: -22%; DT40 TDP1 no CPT: 11µM*

What do the screens show for `O=c1cc(C2CCCCC2)[nH]c(=O)[nH]1`?
HT1080-NT tox: 18%; TDP1 cell CPT: -1%; IL1B secr inh: -13; HT1080 IDH1KD tx: 2%; DT40 TDP1 no CPT: 5%

What do the screens show for `CC(C)n1c(NCc2cc(Cl)ccc2O)nc2ccccc21`?
HT1080-NT tox: -1%; TDP1 cell CPT: inconclusive; ELG1 DNA repair: 4%; IL1B secr inh: -12; HT1080 IDH1KD tx: 0%; DT40 TDP1 no CPT: 18µM*

How did COc1ccccc1NC(=O)C1=C(C)Nc2nc(SCc3ccccc3)nn2C1c1cccs1 (stereo not given) do in these assays?
TDP1 cell CPT: -101%; DT40 TDP1 no CPT: 15µM*

What do the screens show for `CCOc1ccc(Cl)cc1S(=O)(=O)N1CCC(C(=O)NCc2ccco2)CC1`?
HT1080-NT tox: 9%; TDP1 cell CPT: -23%; ELG1 DNA repair: -2%; IL1B secr inh: 20; HT1080 IDH1KD tx: -12%; DT40 TDP1 no CPT: -16%

How did COCCNC(=O)C1=CC(c2ccc3c(c2)OCO3)=NS(=O)(=O)N1C do in these assays?
TDP1 cell CPT: 0%; DT40 TDP1 no CPT: -16%

Results for CNC(=O)c1c(NC(=O)CS(=O)(=O)c2ccc(Cl)cc2)sc(C)c1C ?
HT1080-NT tox: -5%; TDP1 cell CPT: 9.2µM*; ELG1 DNA repair: -22%; IL1B secr inh: -6; HT1080 IDH1KD tx: -25%; DT40 TDP1 no CPT: inconclusive

What do the screens show for `CC(C)CCN(C(=O)Nc1ccccc1)C(C)c1cccs1` (stereo not given)?
HT1080-NT tox: -18%; TDP1 cell CPT: 21µM*; ELG1 DNA repair: -8%; IL1B secr inh: -6; HT1080 IDH1KD tx: inconclusive; DT40 TDP1 no CPT: 18µM*

How did COCCN(C)C(=O)c1cnn(-c2nccc(-c3cc(C)sc3C)n2)c1C do in these assays?
TDP1 cell CPT: -2%[9.04 µM]; DT40 TDP1 no CPT: -15%

Results for CCc1ccccc1NC(=O)CN1C(=O)C2CCCN2c2ccc(S(=O)(=O)N(CC)CC)cc21 (stereo not given) ?
TDP1 cell CPT: -23%; DT40 TDP1 no CPT: -27%

How did CC1=NN(Cc2ccccc2)C(=O)C1C(c1ccc(Cl)cc1)C(C#N)C#N (stereo not given) do in these assays?
HT1080-NT tox: -25%; TDP1 cell CPT: 10µM*; ELG1 DNA repair: inconclusive; IL1B secr inh: -29; HT1080 IDH1KD tx: 0%; DT40 TDP1 no CPT: 10µM*

How did COc1cc(CNC(C)(C)C)cc(Br)c1OCc1cccs1 do in these assays?
HT1080-NT tox: inconclusive; TDP1 cell CPT: inconclusive; ELG1 DNA repair: -17%; IL1B secr inh: inconclusive; HT1080 IDH1KD tx: inconclusive; DT40 TDP1 no CPT: 15µM*
